This is a sample that favours compounds with a hit; in the whole collection about 4.7% have one here.
EBI2 antag: EBI2 (human) antagonism. EBI2 beta-arrestin recruitment, luminescence, 7a,25-OHC stimulated. inhibition, % at 5 µM. actives 0.81% (n = 360,000); in the data active = inhibition above about 38%;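 also: enzyme fragment complementation signal reports receptor beta-arrestin coupling in cells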
Target sequence (P32249 whole entry, looked up, the tested form may be a part): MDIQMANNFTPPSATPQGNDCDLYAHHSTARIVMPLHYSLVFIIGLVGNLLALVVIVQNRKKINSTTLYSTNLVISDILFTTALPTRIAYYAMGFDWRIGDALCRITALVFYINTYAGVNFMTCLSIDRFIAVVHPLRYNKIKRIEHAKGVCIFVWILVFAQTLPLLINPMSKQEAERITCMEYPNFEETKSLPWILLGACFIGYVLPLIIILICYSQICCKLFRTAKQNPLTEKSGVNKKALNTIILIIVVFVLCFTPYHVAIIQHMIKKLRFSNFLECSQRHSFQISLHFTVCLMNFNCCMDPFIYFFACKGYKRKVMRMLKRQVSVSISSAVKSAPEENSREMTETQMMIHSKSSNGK
tim23-1 inh: inhibits growth of tim23-1 mutant yeast | S. cerevisiae tim23-1 growth, BacTiter-Glo luminescence, 24 h | inhibition, % at 20 µM | actives 1.3% (n = 330,000) | AID 463212;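 active = growth inhibition of the mutant yeast at or above 50%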;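 also: temperature-sensitive mutant grown at 25 °C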
PfHsp90 set2: growth inhibition of yeast expressing Plasmodium Hsp90; S. cerevisiae expressing PfHsp90, BacTiter-Glo ATP, 48 h; yeast lacking PDR1 and PDR3 efflux regulators; inhibition, % at 9.4 µM; actives 0.32% (n = 310,000); AID 504621;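 active = every replicate shows inhibition above about 80%, whatever the replicate mean, limit read from the data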
SKKanGAS inh: SKKanGAS growth inhibition | S. pyogenes SKKanGAS, kanamycin growth, BacTiter-Glo, 6 h | inhibition, % at 7.5 µM | actives 1.3% (n = 300,000) | AID 1662;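 active = mean replicate score, as percent of positive control median, at least 50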;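 also: strain carries kanamycin resistance gene driven by streptokinase promoter and grows in 40 µg/ml kanamycin; loss of luminescence reflects streptokinase promoter inhibition or plain growth inhibition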
TIM10 inh: growth inhibitors of TIM10 yeast strain. actives 1.4% (n = 330,000). inhibition, % at 10 µM. S. cerevisiae TIM10 strain growth, BacTiter-Glo luminescence, 24 h. AID 463195;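 active = inhibition of 40% or more at the single tested concentration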;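 also: wild-type TIM10 isogenic control strain grown at permissive 25 °C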
tim10-1 inh: growth inhibitors of tim10-1 mutant yeast; S. cerevisiae tim10-1 ts strain growth, BacTiter-Glo, 24 h; inhibition, % at 20 µM; actives 2.2% (n = 330,000);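 active = inhibition of at least 40%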;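 also: mutant grown at 25 °C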
tim23-1 conf: confirmation of tim23-1 mutant yeast growth inhibitors; shares compounds with tim23-1 inh; inhibition, % at 20 µM; S. cerevisiae tim23-1 growth, BacTiter-Glo luminescence, 24 h; actives 83% (n = 4,400);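 active = inhibition above about 39% in either of two replicate wells at 20 µM, limit read from the data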;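 also: temperature-sensitive tim23-1 mutant grown at 25 °C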
Each line names hits and unclear results; the compound was inactive in the other large screens (follow-up assays come after a bar, where shown).

COc1ccc(NC(=O)CS(=O)CC(=O)Nc2cccnc2)cc1 (stereo not drawn)	none
CCN(C(=S)NC(=O)c1ccccc1Br)C1CCCCC1	tim23-1 inh 57.7 | tim23-1 conf 43.7
CCc1ccc(OCC(=O)N2CCN(c3ccccn3)CC2)c(Br)c1	tim23-1 inh 53 | tim23-1 conf inactive
O=C1C=C(c2ccc(O)cc2)C[C@@H](c2ccc(Cl)cc2)C1	tim23-1 inh 53 (no result: SKKanGAS inh) | tim23-1 conf inactive
O=C(/C=C/c1ccccc1)Oc1cccc2cccnc12	tim23-1 inh 54 | tim23-1 conf 43
O=C(NCc1ccccc1)C(c1ccc(C(F)(F)F)cc1)N1CCN(CCN2CCOCC2)CC1 (stereo not drawn)	none (no result: tim23-1 inh, PfHsp90 set2, SKKanGAS inh, TIM10 inh, tim10-1 inh)
Cc1ccc2c(c1)C(=O)C(=O)N2Cc1ccc(Br)cc1	tim23-1 inh 68.1 (no result: SKKanGAS inh) | tim23-1 conf inactive
COc1ccccc1CC(=O)c1ccccc1OC	none (no result: tim23-1 inh, PfHsp90 set2, SKKanGAS inh, TIM10 inh, tim10-1 inh)
COc1ccc(-c2cc3nc(NCCNC(C)=O)n(C)c(=O)c3s2)c(C)c1	none (no result: tim23-1 inh, PfHsp90 set2, SKKanGAS inh, TIM10 inh, tim10-1 inh)
COc1ccc(COn2c(=O)c(C)[n+]([O-])c3ccccc32)cc1OC	tim23-1 inh 89.3 | tim23-1 conf inactive
Cc1nc(NS(=O)(=O)c2ccccc2C)c2c3c(sc2n1)CCC3	tim23-1 inh 53 (no result: EBI2 antag, PfHsp90 set2) | tim23-1 conf 51
CCOC(=O)c1cnc2c(Cl)c(Cl)ccc2c1NCCN1CCOCC1	none
CN(C)CCNc1nc(-c2ccccc2F)c2sccc2n1	none (no result: tim23-1 inh, PfHsp90 set2, SKKanGAS inh, TIM10 inh, tim10-1 inh)
N#C/C(=C\c1ccc(O)cc1)c1nc2ccccc2o1	tim23-1 inh 54 | tim23-1 conf 61
O=C(Cc1cccs1)N1CCN=C1SCc1ccc(Br)cc1	none
CCCCn1c(N)c(N(CCOC)C(=O)c2ccc(COc3ccccc3)o2)c(=O)[nH]c1=O	none
CCOc1ccc(S(=O)(=O)N(C)CC(=O)NCc2ccccn2)cc1Cl	none
CS(=O)(=O)c1ccc2nc(NC(=O)c3ccco3)sc2c1	tim23-1 inh 54.2 | tim23-1 conf 52.2
O=C(/C=C/c1ccc(F)cc1)N1CCc2ccccc2C1	none (no result: SKKanGAS inh)
O=c1cc(-c2ccccc2Cl)oc2c(NS(=O)(=O)c3cc(Cl)cc(Cl)c3O)ccc(O)c12	tim23-1 inh 52, SKKanGAS inh 109 (no result: PfHsp90 set2) | tim23-1 conf inactive
Fc1ccc(Oc2nc(-c3ccccn3)nc3ccccc23)cc1	tim23-1 inh 50 (no result: PfHsp90 set2) | tim23-1 conf 51
N#Cc1nc(Nc2cc(F)cc(F)c2)c2ncn(CC(F)F)c2n1	tim23-1 inh 52 (no result: SKKanGAS inh) | tim23-1 conf inactive
C=C1CCN([C@@H](CC(C)C)C(=O)NCc2ccco2)S(=O)(=O)c2ccccc21	none (no result: PfHsp90 set2)
COc1cccc(NC(=O)COC(=O)CC2CC3CCC2C3)c1 (stereo not drawn)	tim23-1 inh 56 (no result: SKKanGAS inh) | tim23-1 conf 41
Cc1[nH]n(-c2ccccc2)c(=O)c1Sc1ccc(Cl)cc1	none
Cc1cc(C(=O)CCl)c(C)n1CCc1ccc(F)cc1	none
Cc1cccc(NC(=S)NC(=O)/C=C/c2ccco2)n1	tim23-1 inh 57 (no result: PfHsp90 set2) | tim23-1 conf 40
Oc1c(Cl)cc(Cl)cc1CNc1ccccn1	tim23-1 inh 52 | tim23-1 conf 49
Cc1cc(N2CCCCCC2)n2nc(C)c(-c3ccccc3)c2n1	tim23-1 inh 57 | tim23-1 conf 51
COc1ccc(OC)c(NC(=O)CN(c2ccc(C(C)C)cc2)S(=O)(=O)c2c(C)noc2C)c1	none
COc1cc(OC)c(NC2c3ccccc3C(=O)N2c2cc(C)ccn2)cc1Cl (stereo not drawn)	tim23-1 inh 51.6 | tim23-1 conf 41.6
O=C(/C=C/c1ccco1)NC(=S)Nc1ccccc1	tim23-1 inh 54 | tim23-1 conf inactive
C/C(=N\N1CCN(c2ccccc2)CC1)c1ccc(O)cc1	none
Cc1ccoc1C(=O)Nc1ccc2ccccc2c1	tim23-1 inh 54 | tim23-1 conf 50
COc1ccc(N2CCN(CCC(=O)c3ccc4ccccc4c3)CC2)cc1	tim23-1 inh 69 | tim23-1 conf 57
O=C(Nc1ccc(F)c([N+](=O)[O-])c1)c1cccs1	tim23-1 inh 53 | tim23-1 conf 49
CC1(C)CC(=O)C(N=Nc2ccc(C(F)(F)F)cc2[N+](=O)[O-])=C(O)C1	tim23-1 inh 78 | tim23-1 conf 78
Cc1cccc(OCCN2C(=O)C(=O)c3cc(C)ccc32)c1	tim23-1 inh 50.8 | tim23-1 conf 48.6
CC1(C(=O)O)CCN1C(=O)COc1ccc(Cl)cc1 (stereo not drawn)	none (no result: tim23-1 inh, PfHsp90 set2, SKKanGAS inh, TIM10 inh, tim10-1 inh)
O=C(Nc1ccc2c(c1)oc1ccccc12)c1ccc(Br)o1	tim23-1 inh 52 | tim23-1 conf inactive
CC(C)(C)c1ccc(O)c(N=Cc2cc(Br)ccc2O)c1	tim23-1 inh 69 | tim23-1 conf inactive
Cc1cc(C(=O)Nc2ccc3ccccc3c2)oc1C	none
C[C@H]1CN(CCc2ccccc2)C(=O)[C@@H]1CC(=O)Nc1ccc(Br)cc1	none (no result: tim23-1 inh, PfHsp90 set2, SKKanGAS inh, TIM10 inh, tim10-1 inh)
Cn1c(CCC(N)=O)nnc1SCC(=O)Nc1ccccc1C(=O)NC1CC1	none (no result: SKKanGAS inh)
Cn1c(SCc2nn[nH]n2)nc2c1c(=O)n(Cc1ccccc1Cl)c(=O)n2C	none (no result: PfHsp90 set2)
COc1ccc(NC(=O)CN2CCN(C3c4ccccc4-c4ccccc43)CC2)c(OC)c1	none (no result: PfHsp90 set2)
S=c1[nH]nc(-c2cccc(Cl)c2)n1/N=C/c1ccc(-c2ccccc2Br)o1	none
CCOc1ccc(S(=O)(=O)N2CCOCC2)cc1NC(=O)CN1C(=O)NC(C)(c2ccccc2)C1=O (stereo not drawn)	none (no result: PfHsp90 set2)
CN(C(=O)CSc1cc(C(=O)c2nccn2C)c2ccccc2n1)c1ccccc1	tim23-1 inh 50 | tim23-1 conf 41
CC(=O)c1sc2nc(-c3cccs3)ccc2c1N	none
O=C1/C(=C/c2ccccc2Cl)SC(=S)N1CCCC(=O)N(CCO)c1ccccc1	tim23-1 inh 56 | tim23-1 conf 48
O=C(c1ccc(S(=O)(=O)N2CCCCC2)cc1)N1CCCC(C(F)(F)F)C1 (stereo not drawn)	none
CCCn1c(C2CCCN2c2nc(-c3cccc(Br)c3)cs2)nc2ccccc21 (stereo not drawn)	none
Cc1nc(C)c(-c2csc(Nc3ccc(N)cc3)n2)s1	none
CCC1(C)Cc2ccccc2-c2nc(NN)[nH]c(=O)c21 (stereo not drawn)	none
Cc1ccc(C)c(C(=O)COC(=O)c2n[nH]c3ccccc23)c1	tim23-1 inh 58 (no result: SKKanGAS inh) | tim23-1 conf 49
COc1ccc(C(CNC(=O)c2[nH]c(C)c(C(C)=O)c2C)N2CCOCC2)cc1 (stereo not drawn)	none (no result: PfHsp90 set2, SKKanGAS inh)
COc1ccc(CN2C(=O)CCC2(C)c2nnnn2C2CCCCC2)cc1 (stereo not drawn)	none (no result: tim23-1 inh, PfHsp90 set2, SKKanGAS inh, TIM10 inh, tim10-1 inh)
CCOc1ccccc1NC(=O)CN(c1ccc(C)cc1)S(=O)(=O)c1c(C)noc1C	none (no result: SKKanGAS inh)
